Measured values from PubChem BioAssay AID889 (National Center for Advancing Translational Sciences (NCATS), 2007).
Screen size: about 75,000 compounds; about 15 (0.02%) were called active. Not shown: some 3% with an inconclusive outcome. Calls follow the shape of the dose curve; as a rule, active = well fitted inhibition curve with a large enough effect in the main read-out, with a control signal flat (not every such curve was filed as active); inconclusive = small, poorly fitted or top-dose-only effect, or a change in a side signal; inactive = flat fitted curve, though single readings scatter. The list comes from a sample in which actives are over-represented; it also holds similar structures and randomly drawn compounds.

target: Caspase-7 (Homo sapiens) (UniProt P55210); test: qHTS Assay for Allosteric/Competitive Inhibitors of Caspase-7; details: recombinant caspase-7, Ac-DEVD-AFC fluorescence rate; series mostly up to 57.5 µM; activity change, negative = inhibition: at the top concentration; also: % of control where 0% means no effect
Sequence (P55210 24-198 limits assumed): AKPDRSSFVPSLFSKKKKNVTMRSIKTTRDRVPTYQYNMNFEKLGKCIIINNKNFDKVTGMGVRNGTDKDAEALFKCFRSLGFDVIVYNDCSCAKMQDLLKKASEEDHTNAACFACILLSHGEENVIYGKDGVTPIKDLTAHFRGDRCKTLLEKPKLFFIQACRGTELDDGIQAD
Sequence (P55210 207-303 limits assumed): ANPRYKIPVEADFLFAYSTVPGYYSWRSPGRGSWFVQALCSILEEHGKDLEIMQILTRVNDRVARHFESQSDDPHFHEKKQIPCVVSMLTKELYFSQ
Text: NIH Molecular Libraries Screening Centers Network [MLSCN]
NIH Chemical Genomics Center [NCGC]
PI Name: Dr. James Wells,
Dr. Enrique Perez-Paya, Dr.Janice Williams, Dr. Dennis Wolan, a person
The caspases (Cysteine Aspartyl Protease) comprise a related family of 14 dimeric proteases that are critical mediators of apoptosis (programmed cell death) and inflammation. The caspases represent an important class of drug targets for stroke, ischemia, cancer and inflammatory diseases. […] One goal of this project was to identify compounds that act as allosteric inhibitors via stabilizing the procaspase form of the enzyme. Previous work in Well's laboratory has shown that such allosteric inhibitors can be identified and these act by binding at the dimer interface of enzyme (Hardy, Lam et al., 2004).
The biochemical assay was configured using purified caspase 7 at a high enzyme concentration to promote formation of the homodimers and thus facilitate the identification of allosteric inhibitors. The overall goal was to identify reversible inhibitors with better drug-like properties than the currently available set of aspartyl-containing peptidomimetics that covalently bind the active site. Caspase 7 was assayed using the profluorescent substrate Ac-DEVD-AFC. After initiation of the assay with substrate the plates were rapidly read using an automated robotic system (Kalypsys, Inc.) to maintain consistent timing. A kinetic mode of detection was used where the initial rate was collected (estimated final product formation was ~10%). Compounds were screened as a concentration-titration series that ranged from 57 uM to 0.7 nM. Below is the protocol used for caspase 7.
NCGC Assay Protocol Summary:
Caspase 7 was prepared in buffer (50 mM HEPES pH 7.5, 50 mM KCl, 200 mM NaCl, 10 mM DTT, 0.1% CHAPS) at a concentration of 66.6 nM and 3 uL was dispensed to all wells using black solid Kalypsys 1536-well plates. 20 nL of DMSO containing compounds was added using a pin-tool (Kalypsys Inc.) to columns 5-48. Then 20 nL of DMSO solution from a control plate was added to columns 1-4. Controls were: Column 1, 16 point titration with each concentration in duplicate (1:1 dilutions in DMSO; final starting concentration was 57 uM) of the caspase 7 inhibitor Ac-DEVD-CHO (Alexis Biochemicals); Column 2, a 16 point titration with each concentration in duplicate of the free AFC fluorophore prepared in DMSO (Alexis Biochemicals), final starting was 40 uM; Column 3 neutral (DMSO only) control; Column 4: DMSO alone, to serve as a negative control (no substrate was added). Then 1 uL of 20 uM the substrate Ac-DEVD-AFC (Alexis Biochemicals) prepared in the same buffer was dispensed to all wells except columns 2 and 4 and the plates were immediately transferred (< 1 min) to the Viewlux. The plates were then exposed using 405 nm excitation/520 nm emission filters for 4 sec and read at 20 sec intervals for 3 min. Final enzyme concentration was 50 nM and the final substrate concentration was 5 uM.
Concentration-response curves were fitted to the data calculated from slope of the linear regression of fluorescent intensity versus time (the rate). The concentration-effect curves were then classified based on curve quality (r2), response magnitude and degree of measured activity. […] Inconclusive compounds had appreciable concentration-dependent effects on both the measured rate and the interpolated basal fluorescence intensity at the start of the reaction but where the basal fluorescent intensity was marginal (e.g. < 10-fold). Inconclusive compounds also encompass highly fluorescent compounds (>100-fold increases in fluorescent intensities values relative to controls) where artificial concentration-dependent decreases in the rate occurred at high compound concentrations due to fluorescent interferences.
Keywords: Caspase 7, proteases, profluorescent, MLSMR, MLSCN, NIH Roadmap, qHTS, NCGC

Activity change, negative = inhibition, inactive:
Cc1ccc(S(=O)(=O)NC(C)C(=O)Nc2ccccc2C(=O)N2CCCC2)cc1 (stereo not drawn) 0.252%
Cn1c(=S)c2[nH]c(SCCCc3ccccc3)nc2n(C)c1=O 0.0837% [at 11.5 µM]
CCC1=C(OC(=O)N(CC)CC)N2C(=O)OC(=NCC3CC3)[C@]2(C)[C@H]2C1=CC[C@H]1C(=O)N(CC(=O)OC)C(=O)[C@H]12 -3.1%
Fc1ccc(-c2nnc3sc(-c4ccc5c(c4)OCO5)nn23)cc1 -2.97%
Cn1c2c(c(=O)n(C)c1=O)C(c1ccc(O)cc1)Nc1ccccc1O2 (stereo not drawn) -0.743%
CCOC(=O)c1[nH]c2c(c1C)C(=O)CC(c1ccc(N(C)C)cc1)C2 (stereo not drawn) -4.88%
COc1ccc(NS(=O)(=O)c2ccc(NC(=O)C(C)(C(F)(F)F)C(F)(F)F)cc2)nn1 -1.99%
Cc1cc(C(=O)COC(=O)c2cccs2)c(C)n1-c1c(C)n(C)n(-c2ccccc2)c1=O 5.46%
COc1ccc2c3c1OC1CC(O)C=C[C@@]31CCN(C)C2 (stereo partly drawn) 0.921%
Cc1ccc(S(=O)(=O)C2(S(=O)(=O)c3ccc(C)cc3)CCCC2)cc1 5.15%
CCCN1C(=O)C(NS(=O)(=O)c2ccc(N)cc2)(C(F)(F)F)C(C(=O)OC)=C1C (stereo not drawn) 1.12%
CS(=O)(=O)c1ccc2nc(NC(=O)C3CCCCC3)sc2c1 -1.36%
CC(=O)OC1CCC2(O)CC1(C)CCC1C2CC1(C)C (stereo not drawn) 1.05%
CC(C)C(N)C(=O)OCCOCn1cnc2c(=O)[nH]c(N)nc21 (stereo not drawn) 0.177%
CC(C)(CSc1nncn1/N=C/c1ccco1)NS(=O)(=O)c1ccc(Cl)cc1 -1.02%
NC(=O)C1CCN(C(=O)c2ccc(C(F)(F)F)cc2)CC1 -0.1%
Cc1ccccc1CN1CCN(CC(=O)NCc2ccccn2)C1=O -3.4%
BrC1C(Br)C(Br)C(Br)C(Br)C1Br (stereo not drawn) -0.843%
CC(=O)N1CCC2(CCCN(c3ncccn3)C2)CC1 -0.0087%
CC1CCCCN1CCCNC(=O)c1ccc(-n2c(=O)c(=O)[nH]c3ccccc32)cc1 (stereo not drawn) -0.222%
CCCn1c(SCC(=O)Nc2cccc(C(=O)OCC)c2)nnc1-c1ccoc1C -2.89%
COC(=O)CC1C(C)(C)C(OC(C)=O)C2CC3=C4CC(=O)OC(c5ccoc5)[C@]4(C)CCC3[C@@]1(C)C2=O (stereo partly drawn) 0.157%
O=C1NS(=O)(=O)c2ccccc21 -0.547%
CC12CN3CC(C)(CN(C1)C3c1ccc(Cl)cc1Cl)C2=O (stereo not drawn) 1.96%
C[N+](C)(C)CCNC(=O)c1c(O)c2c([nH]c1=O)CCCC2 0.0221%
CCOC(=O)N1CCC(O)(c2cc(C)c(C)cc2C)CC1 0.455%
Cc1cc(C)cc(N(CC(=O)Nc2c(C)n(C)n(-c3ccccc3)c2=O)S(C)(=O)=O)c1 1.18%
COc1ccc(Cn2c(=O)sc3ccccc32)cc1OC 4.76%
CCOC(=O)N1CCN(C(=O)CSc2nnc(-c3c[nH]c4ccccc34)n2CCOC)CC1 -1.93%
CCN(CC)C(=O)CSc1nnc(-c2ccc(S(=O)(=O)NCc3ccccc3Cl)cc2)o1 6.38%
Cc1ccccc1NC(=O)c1cc(S(=O)(=O)N2CCOCC2)cs1 -0.15%
CCOC(=O)c1[nH]cnc1C(=O)NC1CCCCC1 -0.201%
Oc1cc(O)c2c(c1)OC(c1ccc(O)c(O)c1)C(O)C2 (stereo not drawn) -8.9%
CCOc1ccc(NS(=O)(=O)c2ccc(OCC(=O)NCCCOC)cc2)cc1 -0.0247%
COc1cccc(Cn2c(=O)c(C)nc3cnc(Oc4ccccc4)nc32)c1 -5.86%
CCOc1ccc(Cn2c(SCCCCC#N)nc3c2c(=O)n(C)c(=O)n3C)cc1OCC -1.76%
Cc1onc(-c2ccccc2Cl)c1C(=O)NCCn1ccc2ccccc21 -2.02%
CC1O[C@@H](Oc2c(-c3ccc(O)c(O)c3)oc3cc(O)cc(O)c3c2=O)C(O)C(O)C1O (stereo partly drawn) -0.198%
CCC1Oc2ccc(Cl)cc2N(CC(=O)O)C1=O (stereo not drawn) -0.283%
O=C(Cc1cccs1)N1CCCC(c2nc(-c3ccc(S(=O)(=O)N4CCCC4)cc3)no2)C1 (stereo not drawn) -4.24%
CN(C)CCc1c[nH]c2ccc(Cn3cncn3)cc12 0.22%
C=CCn1c(COc2ccccc2F)nnc1SCC(=O)N1CC(=O)Nc2ccccc21 -2.2%
O=NO
COC(=O)c1ccc(N(CC(=O)NC2CCCC2)C(=O)CNC(=O)c2ccco2)cc1 -1.2%
COc1ccc(C(=O)CSc2nccc(=O)[nH]2)cc1 -0.19%
COc1cc(OC)c(C(=O)Nc2ccc(N(C)C)cc2)cc1OC 0.862%
CC1CSc2nnc(CCc3ccccc3)n21 (stereo not drawn) -1.75%
O=c1c(O)c(-c2ccc(O)cc2)oc2ccccc12 -1.75%
CC(C)NS(=O)(=O)c1ccc(OCC(=O)Nc2ccc3c(c2)OCCO3)cc1 -0.453%
CCOC(=O)Cc1csc(NC(=O)CN(C)S(=O)(=O)c2ccc3c(c2)CCC(=O)N3)n1 -1.68%
CC1CCCC(NC(=O)CN2CCN(Cc3ccc(Cl)cc3)C2=O)C1C (stereo not drawn) -0.0034%
O=C(c1cccs1)N1CCN(Cc2ccc3c(c2)OCO3)CC1 1.48%
C[C@@H]1O[C@@H](OC[C@H]2O[C@@H](Oc3c(-c4cccc(O)c4O)oc4cc(O)cc(O)c4c3=O)[C@H](O)[C@@H](O)[C@@H]2O)[C@H](O)[C@H](O)[C@H]1O -1.32%
Cc1cccn2c(=O)c3cc(C(=O)NCc4ccccn4)n(C)c3nc12 0.28%
CC(=O)Oc1c2c(c3c(c1CC=C(C)C)O[C@@]14C(=CC5CC1C(C)(C)OC4(C/C=C(\C)C(=O)O)C5=O)C3=O)OC(C)(CCC=C(C)C)C=C2 (stereo partly drawn) -23.4%
COC(=O)c1ccc(C23CC4(C2)[C@H](CN(Cc2cccnc2)[C@@H]4c2ccccc2)C3c2ccc(Cl)nc2)cc1 (stereo partly drawn) -1.86%
Cc1oc(C)c(C(=O)NCCCC(=O)O)c1C(=O)NCCCC(=O)O 0.635%
COc1ccc(OCc2cccc(C(=O)N3CCCC3)c2)cc1 -1.42%
CCOC(=O)c1c(-n2cnnn2)sc(C)c1C 0.213%
CCOc1cc(S(=O)(=O)NC2CC(C)(C)NC(C)(C)C2)ccc1F -0.319%
O=C(c1cccnc1NCc1ccccc1)N1CCOCC1 -1.76%
CC(=O)OCC(=O)C1CCC2C3CCC4=CC(=O)CC[C@@]4(C)C3CC[C@]12C (stereo partly drawn) -2.96%
COc1c2c(cc3occ(-c4ccc5c(c4)OCO5)c(=O)c13)OC(C)(C)C=C2 -5.41%
C=C1C(=O)C23C(O)C1CCC2[C@]12COC3(O)C(O)C1C(C)(C)CC[C@H]2O (stereo partly drawn) -5.51%
Cn1cccc1Cc1nnc(SCC(=O)NCc2ccc3c(c2)OCO3)n1CCc1ccccc1 -0.938%
CC(C)C(=O)N1CCN(CCN=CC2=C(O)CC(c3ccco3)CC2=O)CC1 (stereo not drawn) -3.14%
Cn1c(=O)cc(SCC(=O)N2CCN(C(=O)c3ccco3)CC2)c2ccccc21 0.0908%
Cc1cc(NC(=O)CCC(=O)N(c2cccc(F)c2)C(C(=O)NC2CCCC2)c2ccncc2)no1 (stereo not drawn) 0.523%
Cn1c(Cc2csc(N)n2)nnc1SC/C=C/c1ccccc1 -17.5%
Cc1cccc2c3c(ccc12)C1=C(C(=O)C3=O)C(C)CO1 (stereo not drawn) -21.5%
C=C(C)C1CC=C(CO)CC1 (stereo not drawn) 2.74%
CCCCCCCCCc1ccc(OCCOCCOCCOCCOCCOCCOCCOCCOCCO)cc1 -6.3%
CN1CC(=O)N=C1N 2.7%
O=C(NCc1ccccn1)c1cc2ccccc2oc1=O -0.481%
CC1(C)OC2CC3C4CCC5=CC(=O)CCC5(C)C4(F)C(O)CC3(C)[C@]2(C(=O)CCl)O1 (stereo partly drawn) -0.0664%
CCc1ccc(CCC(=O)Nc2ccc(S(N)(=O)=O)cc2)o1 0.82%
C=C[C@](C)(O)CCC1C(=C)CCC2[C@@](C)(CO)CCC[C@@]12C (stereo partly drawn) 1.43%
COc1ccc(N2C(=O)C3CCCN3C2c2cc(OC)c(OC)cc2OC)cc1 (stereo not drawn) -1.73%
CC(C)C1=CC2=CC[C@@H]3[C@](C)(CO)CCC[C@]3(C)C2CC1 (stereo partly drawn) -1.8%
COC(=O)[C@@H]1C[C@@]2(O)[C@H](O)[C@H](O)[C@H](O)C[C@H]2N1Cc1ccc(C(C)(C)C)cc1 -0.0221%
O=C1CCCC(O)=C1C=NCCc1ccccc1 1.03%
O=C(C1=C(O)C(=O)N(Cc2ccccc2)C1c1cccnc1)c1ccco1 (stereo not drawn) -0.988%
Cc1ccc2nc(S(=O)(=O)O)[nH]c2c1 -1.75%
COc1cccc(OCC(O)CN2CCN(CCO)CC2)c1 (stereo not drawn) 0.0001%
Clc1ccc(C=NC23CN4CN(CN(C4)C2)C3)cc1 0.219%
CCNC(=O)CCc1nc(-c2ccc(C(C)(C)C)cc2)no1 -1.09%
O=C(O)c1ccc(Cl)c(S(=O)(=O)Nc2ccccc2Cl)c1 -0.369%
O=C1CSC(c2cccc(F)c2)N1c1ccccc1F (stereo not drawn) 0.368%
CC(C)=CCC/C(C)=C/CC/C(C)=C/CC/C(C)=C/CO 0.242%
COc1ccc(S(=O)(=O)N2CCCC2)c(C)c1C -0.0387%
CN(C)/C=N/c1cc(=O)n(C)c(=O)n1CC1CC1 -0.251%
CC(C)CN1CCc2nc(-c3ccccc3)c3c(c2C1)COC(C)C3 (stereo not drawn) -0.41% [at 11.5 µM]
C/C(=N\O)C1(C)N(O)C(C)(C)C(c2ccc(Br)cc2)=[N+]1[O-] (stereo not drawn) 0.703%
COc1ccc(-c2cc(C(=O)NC(C(=O)O)C(C)C)c(C)o2)cc1OC (stereo not drawn) 0.0406%
O=C(NCc1ccco1)c1cc(-c2cccnc2)nc2ccc(Cl)cc12 -1.35%
COc1ccc(S(=O)(=O)Nc2c(C)n(C)n(-c3ccccc3)c2=O)cc1 0.471%
O=C(CC1CCCCC1)Nc1c2c(nn1-c1ccc(F)cc1)CS(=O)(=O)C2 -1.72%
O=C(Nc1cccc(Cl)c1)OCc1ccccn1 1.86%
N#CCCN1CCN(S(=O)(=O)c2ccc(S(=O)(=O)N3CCCC3)cc2)CC1 0.676%
CC1(C)OC2CC(=O)OC[C@@]23C1CC(=O)[C@]1(C)C3CC[C@@]2(C)C(c3ccoc3)OC(=O)C3O[C@@]321 (stereo partly drawn) -1.5%
COC(=O)C1=C(N)Oc2cc(C)oc(=O)c2C1c1cccnc1 (stereo not drawn) 1.77%
O=C(O)CC(C(=O)O)C(CC(=O)O)C(=O)O (stereo not drawn) 0.506%
COc1ccc(CC(=O)Nc2nc3n(n2)C(c2ccccc2)CC(=O)N3)cc1OC (stereo not drawn) 0.956%
